Data published in PubChem BioAssay.
The source made the active and inactive calls.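 Rule for the calls, unless noted: active = compounds whose cell count with miR-34 switched on is under 0.7 times the count with it off; inactive = the rest.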

How the values were obtained:
[1] = sensitizers of A549 cells to miR-34 induction, primary screen, imaging, A549 dox-inducible miR-34, nuclei and caspase counts (AID 1347080); settings: A549 miR-34 inducible, Hoechst nuclei count, 48 h
[2] = survival rescue of mitochondrial mutant cells in low glucose, primary screen, MELAS cybrids, Rieske KO mouse fibroblasts, CellTiter-Glo (AID 1508586;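 active = mean z-score across replicates of 1.96 or higher in either the MELAS or the Rieske mutant cell line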;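 note: z relative to plate mean and SD of compound and empty wells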)
[3] = stronger effect = lower value, cell number ratio, induced over uninduced
[4] = measured here: relative caspase fold change +Dox/-Dox
[5] = measured here: total cells with miR-34 induction, stronger effect = lower value
[6] = measured here: total cells without miR-34 induction
[7] = MELAS cybrid survival, CellTiter-Glo 48 h, stronger effect = higher value
[8] = Rieske KO mouse fibroblast survival, CellTiter-Glo 72 h
Note: test concentration not given here.

SMILES	fold change [1, 3]	fold change [1, 4]	cell count [1, 5]	cell count [1, 6]	z-score [2, 7]	z-score [2, 8]
CC1=C(C(=O)OC2CCCCC2)C(c2ccc([N+](=O)[O-])cc2)C2=C(CC(C)(C)CC2=O)N1 (stereo not given)	1.46 (inactive)	0.547	1480	1010	-0.282 (inactive)	-2.79
C=CCc1cccc(C=NNC(=O)CN2CCN(Cc3ccccc3)CC2)c1O	0.992 (inactive)	0.755	3820	3850	-0.146 (inactive)	-1.03
COc1cc(O)cc(C2CC(=O)c3c(O)cc(OC4OC(CO)C(O)C(O)C4OC4OC(C)C(O)C(O)C4O)cc3O2)c1 (stereo not given)	0.921 (inactive)	0.443	8090	8790	-0.19 (inactive)	-0.0453
C=CC(C)(O)CCC1[C@@]2(C)CCCC(C)(C)C2CC[C@@]1(C)O (stereo not given in full)	0.916 (inactive)	0.879	8210	8970	-0.292 (inactive)	-0.0842
CCC(=O)O[C@@]1(C(=O)CCl)C(C)C[C@H]2[C@@H]3CC(F)C4=CC(=O)C=C[C@]4(C)[C@]3(F)C(O)C[C@@]21C (stereo not given in full)	0.853 (inactive)	0.626	4930	5780	-0.347 (inactive)	-0.183
COc1cccc2c1C(=O)c1c(O)c3c(c(O)c1C2=O)C[C@@](O)(C(=O)CO)C[C@@H]3OC1CC(N)C(OC2CCCCO2)C(C)O1 (stereo not given in full)	1.07 (inactive)	1.21	1240	1150	3.19 (active)	-0.724
CCc1cnn2c(NCc3ccc[n+]([O-])c3)cc(N3CCCCC3CCO)nc12 (stereo not given)	1.13 (inactive)	0.956	1750	1550	1.14 (inactive)	-3.25
CCNC(=O)Nc1ccc(-c2nc3c(c(N4CCOCC4C)n2)CCN(C2COC2)C3)cc1 (stereo not given)	0.905 (inactive)	0.555	2790	3080	2.89 (active)	-0.834
COc1cc(-c2cc(-c3cccc(O)c3)cnc2N)cc(OC)c1OC	0.804 (inactive)	0.388	5380	6700	-0.34 (inactive)	-0.00175
CC(CN1CC(=O)NC(=O)C1)N1CC(=O)NC(=O)C1 (stereo not given)	0.969 (inactive)	1.09	5760	5950	-0.442 (inactive)	0.325
CN(C)c1cc(NC(=O)CNC(C)(C)C)c(O)c2c1C[C@H]1C[C@H]3C(N(C)C)C(=O)C(C(N)=O)=C(O)[C@@]3(O)C(=O)C1=C2O (stereo not given in full)	0.917 (inactive)	1.11	8200	8950	-0.43 (inactive)	0.225
CCC1OC(=O)C(C)C(OC2C[C@@](C)(OC)C(O)C(C)O2)C(C)C(OC2OC(C)CC(N(C)C)C2O)[C@@](C)(O)CC(C)[C@@H]2NC(COCCOC)OC(C2C)[C@]1(C)O (stereo not given in full)	0.923 (inactive)	0.895	8840	9580	-0.208 (inactive)	-0.128
CCOC(=O)O[C@@]1(C(=O)OCCl)CC[C@H]2[C@@H]3CCC4=CC(=O)C=C[C@]4(C)[C@@H]3C(O)C[C@@]21C (stereo not given in full)	0.859 (inactive)	1.25	5320	6190	-0.313 (inactive)	-0.191
C[C@]12CC[C@H]3c4ccc(O)cc4CC[C@H]3[C@@H]1CC(O)C2O (stereo not given in full)	0.884 (inactive)	0.677	8910	10100	-0.421 (inactive)	-0.251
Cc1nc(C#Cc2ccnc(Cl)c2)c(C)n1-c1ccc(OC(F)(F)F)cc1	1.01 (inactive)	0.784	6890	6830	-0.149 (inactive)	0.0252
NC1CC1c1ccc(-c2cccc(O)c2)cc1 (stereo not given)	0.891 (inactive)	0.382	7530	8450	-0.398 (inactive)	0.0465
OCC(CO)NC1C[C@@](O)(CO)C(O)C(O)C1O (stereo not given in full)	0.838 (inactive)	1.1	8490	10100	-0.052 (inactive)	-0.122
O=C(NCCO)c1cccc(-c2cc(Nc3ccc(OC(F)(F)F)cc3)ncn2)c1	0.847 (inactive)	0.626	7400	8740	-0.469 (inactive)	0.943
O=C(C=Cn1cnc(-c2cc(C(F)(F)F)cc(C(F)(F)F)c2)n1)N1CC(F)(F)C1	0.887 (inactive)	0.422	1980	2230	-0.618 (inactive)	-7.49
O=C(CS(=O)Cc1ccco1)NCC=CCOc1cc(CN2CCCCC2)ccn1 (stereo not given)	0.878 (inactive)	0.735	8120	9240	-0.242 (inactive)	-0.613
CCn1c2ccccc2c2cc(Nc3ccnc(NCCCN4CCOCC4)n3)ccc21	1.23 (inactive)	0.454	2810	2280	-0.307 (inactive)	0.428
C=C1C(=O)OC2C1CCC(C)=CCC[C@@]1(C)OC21 (stereo not given in full)	0.965 (inactive)	0.646	8720	9040	0.936 (inactive)	-0.281
NC(=O)NN=Cc1ccc([N+](=O)[O-])o1	0.88 (inactive)	0.871	7280	8270	-0.0834 (inactive)	-0.616

SMILES	fold change [1, 3]	fold change [1, 4]	cell count [1, 5]	cell count [1, 6]	z-score [2, 7]	z-score [2, 8]
CCC(=O)NCCC1CCc2ccc3c(c21)CCO3 (stereo not given)	0.931 (inactive)	4.33	8720	9370	-0.89 (inactive)	0.046
C[C@H]1CC[C@H]2[C@@H](C)C(OC(=O)CCC(=O)O)O[C@H]3O[C@@]4(C)CC[C@@H]1[C@]32OO4 (stereo not given in full)	0.953 (inactive)	0.708	4220	4430	-0.298 (inactive)	-0.0832
C=CCc1ccc(O)c(-c2cc(CC=C)ccc2O)c1	0.923 (inactive)	0.657	7490	8120	0.173 (inactive)	-0.0672
CC(NC(=O)Cc1cc(F)cc(F)c1)C(=O)NC(C(=O)OC(C)(C)C)c1ccccc1 (stereo not given)	0.856 (inactive)	0.819	7300	8530	-0.187 (inactive)	0.801
CC1CC(=O)NN=C1c1ccc(NN=C(C#N)C#N)cc1 (stereo not given)	0.851 (inactive)	1.15	8280	9730	-0.305 (inactive)	-0.733
COc1cc2ncnc(Nc3ccc(F)c(Cl)c3)c2cc1NC(=O)C=CCN1CCCCC1	1.12 (inactive)	0.707	3310	2960	-0.496 (inactive)	-1.94
Cc1nc(N(C)C(=O)Cc2ccc(-c3ccccn3)cc2)sc1S(N)(=O)=O	0.911 (inactive)	0.414	7530	8270	-0.339 (inactive)	-0.561
C#C[C@]1(O)CC[C@H]2[C@@H]3CCC4=CC(=O)CC[C@@H]4[C@@H]3CC[C@@]21C	0.857 (inactive)	0.775	7940	9270	-0.24 (inactive)	-0.172
CC(NC(=O)C(C#N)=Cc1cccc(Br)n1)c1ccccc1 (stereo not given)	1.21 (inactive)	0.817	1620	1340	0.502 (inactive)	0.371
C=CC1CN2CC[C@H]1C[C@H]2C(O)c1ccnc2ccc(OC)cc12 (stereo not given in full)	0.964 (inactive)	0.844	8110	8420	-0.205 (inactive)	-0.396
O=C(O)C(Cc1ccccc1[N+](=O)[O-])=NNC1=NC(c2ccc(Cl)c(Cl)c2)CS1 (stereo not given)	0.88 (inactive)	0.284	6240	7100	-0.273 (inactive)	0.221
CC(C)(O)CCC(O)[C@](C)(O)C1CC[C@@]2(O)C3=CC(=O)[C@@H]4CC(O)C(O)C[C@]4(C)[C@@H]3CC[C@]12C (stereo not given in full)	0.992 (inactive)	0.932	10200	10300	-0.354 (inactive)	0.685
Cc1cc2c(F)c(Oc3ncnn4cc(OCC(C)O)c(C)c34)ccc2[nH]1 (stereo not given)	1.07 (inactive)	0.907	4250	3990	-0.638 (inactive)	0.759
CN1CCN(S(=O)(=O)c2ccc(-c3cnc(N)c(C(=O)Nc4cccnc4)n3)cc2)CC1	0.893 (inactive)	0.445	2390	2680	0.891 (inactive)	-1.29
CC(C)N(CCCNC(=O)Nc1ccc(C(C)(C)C)cc1)CC1OC(n2cc(Br)c3c(N)ncnc32)C(O)C1O (stereo not given)	0.844 (inactive)	1.16	7150	8480	-0.128 (inactive)	-0.178
CC(C)(C)[N+]([O-])=Cc1ccc(S(=O)(=O)O)cc1S(=O)(=O)O	0.908 (inactive)	1.03	9880	10900	-0.368 (inactive)	0.732
C#CCC(c1nc2cc(Cl)ccc2c(=O)n1Nc1ccccc1)N(CCCN)C(=O)c1cccc(Cl)c1F (stereo not given)	0.689 (active)	0.42	882	1280	1.61 (inactive)	0.152
C[C@@]12CC[C@H]3c4ccc(O)cc4CC(CCCCCCCCCS(=O)CCCC(F)(F)C(F)(F)F)[C@H]3[C@@H]1CCC2O (stereo not given in full)	0.975 (inactive)	0.957	4560	4680	-0.569 (inactive)	0.522
CC(=O)Nc1nc2c(Oc3cc(-c4ccc(C(F)(F)F)cc4)ncn3)cccc2s1	0.981 (inactive)	0.45	8510	8670	-0.457 (inactive)	-0.29
Cc1cccc(C)c1OCC(=O)NC(Cc1ccccc1)C(O)CC(Cc1ccccc1)NC(=O)C(C(C)C)N1CCCNC1=O (stereo not given)	1 (inactive)	0.797	6290	6270	-0.513 (inactive)	0.0231
C=C[C@@]1(C)CC(=O)[C@@]2(O)[C@@]3(C)C(O)CCC(C)(C)[C@@H]3C(O)C(OC(C)=O)[C@@]2(C)O1 (stereo not given in full)	0.968 (inactive)	1.19	8540	8820	0.411 (inactive)	-0.394
COc1ccc2cc1Oc1ccc(cc1)CC1c3cc(c(OC)cc3CCN1C)Oc1c(OC)c(OC)cc3c1C(C2)N(C)CC3 (stereo not given)	0.908 (inactive)	0.992	6590	7260	-0.603 (inactive)	-0.273
